Data from PubChem BioAssay (NCI).
Compounds without any hit were thinned out: in the full panel of roughly 83,000, 20% have a hit.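 Single-dose data. Exposure time 48 hours. Values below 10 considered active.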 The source made the active and inactive calls.

Test system: NCI/ADR-RES ovarian
Experiment: NCI-60 one-dose screen, 48 h (100 = growth as untreated, 0 = no growth, -100 = all killed)
Details: 10 µM unless noted

| Structure (SMILES) | growth |
| --- | --- |
| O=S(=O)(NCCCNc1cc(-c2cn(-c3ccccc3)nc2-c2cccc(O)c2)ccn1)c1ccc(Cl)cc1 | 23.7% (inactive) |
| COc1ccc(-c2nc3sccn3c2-c2ccnc(NCCCNS(=O)(=O)c3ccc(C)cc3)n2)cc1 | 20.8% (inactive) |
| O=C1c2ccccc2C(=O)c2c1oc1oc3c(c(=O)c21)c(=O)n(-c1ccccc1)c1ccccc31 | 90.3% (inactive) |
| C#CCC1(c2ccc(F)c(F)c2)NS(=O)(=O)c2ccccc21 (stereo not drawn) | 103% (inactive) |
| Cc1nc(Nc2cccnc2)sc1C(=O)/C=C/c1ccc(F)cc1 | 38.4% (inactive) |
| CCC#CC[C@H]1C/C=C2/C(=O)C=C[C@@H]2C/C=C\CCCC(=O)O1 | 22.7% (inactive) |
| CNC(=O)Cc1nc(-c2cccc(NS(=O)(=O)c3c(F)cccc3F)c2F)c(-c2ccnc(Nc3ccccc3)n2)s1 | 104% (inactive) |
| CC(=O)Nc1ccc2c(c1)/C(=C\C=C/c1ccc([N+](C)(C)C)cc1)c1ccccc1-2 | 101% (inactive) |
| COc1cc(OC)cc(-c2n[nH]nc2-c2ccc3c(c2)OCO3)c1 | 3.37% (active) |
| O=C1CCC/C=C\C[C@H]2C=CC(=O)/C2=C/C[C@H](C/C=C\CC(F)(F)F)O1 | 8.83% (active) |
| O=C(Nc1cccc(Cl)c1)c1cc([N+](=O)[O-])ccc1O | 56% (inactive) |
| O=C1N=C(c2c(-c3[nH]c(=O)c4ccc(Br)cc4c3O)c(O)c3ccccc3c2O)C(=O)c2cc(Br)ccc21 | -28.9% (active) |
| COc1cc(-n2nc(C(=O)Nc3ccc(C(=O)O)cc3)nc2-c2ccccc2)cc(OC)c1OC | 89.1% (inactive) |
